Source: PubChem BioAssay (National Center for Advancing Translational Sciences (NCATS))
CHX counter: affects cycloheximide protein synthesis inhibition readout, counter-screen | cell reporter, cycloheximide protein synthesis inhibition counterscreen | max response, % | hit rate 12% among 300,000; in the data active = max response mostly above about 13%, no sharp cut-off; inactive = mostly below about 14%; note: read at 38.3 µM for the half of the compounds with a filed dose; 0% is about no effect
AmpC no deterg: AmpC beta-lactamase inhibition without detergent; Potency, µM (highest dose often 57.1 µM), for inactives: at the highest dose activity change, negative = inhibition, hits mostly inhibitors; AID 485341; AmpC nitrocefin hydrolysis, absorbance 480 nm, 0.0001% Triton; hit rate 0.52% among 330,000; P00811;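 note: potency is the fitted concentration of half-maximal effect; plate controls were no compound for no effect and no enzyme for full effect; nearly all actives have a fitted effect of over 20% in size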
Target sequence (P00811 whole entry, looked up): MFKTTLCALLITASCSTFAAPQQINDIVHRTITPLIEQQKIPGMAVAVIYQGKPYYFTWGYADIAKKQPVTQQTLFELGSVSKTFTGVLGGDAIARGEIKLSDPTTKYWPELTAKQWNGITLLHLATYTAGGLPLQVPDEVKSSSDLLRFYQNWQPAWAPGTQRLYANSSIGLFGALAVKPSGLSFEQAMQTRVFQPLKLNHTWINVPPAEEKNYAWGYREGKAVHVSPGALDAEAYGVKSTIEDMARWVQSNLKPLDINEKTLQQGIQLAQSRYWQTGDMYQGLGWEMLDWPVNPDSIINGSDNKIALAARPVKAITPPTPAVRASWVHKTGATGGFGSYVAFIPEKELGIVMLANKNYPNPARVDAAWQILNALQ
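20 mM phosphate pH 7.0 + 0.01% (detergent screen) or 0.0001% Triton X-100; 5.3 nM AmpC reagent; cpd preinc 15 min RT; nitrocefin (800 uM stock) to start; A480 q20 s × 4 min; Activity was normalised to no-enzyme and no-compound control wells.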
Shiga toxin inh: blocks Shiga toxin action in Vero cells. AID 2315. hit rate 9.2% among 290,000. inhibition, % at 38.7 µM. Vero cells, Shiga toxin protein synthesis inhibition reporter; in the data active = inhibition mostly above about 28%, no sharp cut-off; inactive = mostly below about 43%; note: 0% is about no effect
AmpC inh detg: AmpC beta-lactamase inhibition with detergent present | P00811 | AmpC hydrolysis of nitrocefin, absorbance 480 nm, 0.01% Triton | Potency, µM (series often up to 114 µM), for the others: at the highest dose activity change, negative = inhibition, hits mostly inhibitors | hit rate 0.041% among 370,000;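 note: potency is the fitted concentration of half-maximal effect; 0% = no-compound wells and -100% = no-enzyme wells; nearly all actives have a fitted effect of over 25% in size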
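AmpC (5.3 nM in the dispensed reagent) in 20 mM phosphate pH 7.0 with 0.01% (detergent screen) or 0.0001% Triton X-100 was preincubated with compounds for 15 min at room temperature. Nitrocefin was then added from an 800 uM solution, and hydrolysis was followed at 480 nm.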
SARS PLP yeast: inhibitors of SARS-CoV papain-like protease in yeast; S. cerevisiae expressing SARS-CoV PLpro, growth rescue; AID 485353; hit rate 0.19% among 330,000; Potency, µM (titrated, usually from 32.9 µM), inactives show top-dose activity, positive = growth rescue, actives largely listed as activators; calls by dose curve; note: potency is the fitted concentration of half-maximal effect; 0% is about no effect; nearly all actives have a fitted effect of over 55% in size
AMA1 RON2 block: AMA1-RON2 (P. falciparum) interaction inhibition; AlphaScreen AMA1-biotinylated RON2 peptide binding; Potency, µM (highest dose often 58.2 µM), for the others: at the top dose activity change, negative = inhibition, hits mostly inhibitors; hit rate 0.2% among 360,000; AID 720542;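 note: potency is the fitted concentration of half-maximal effect; 0% = vehicle wells and -100% = peptide control; nearly all actives have a fitted effect of over 45% in size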
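AMA1 (3D7) with his tag at 25 nM final met compounds first, then biotinylated RON2 peptide at 25 nM; detection used donor plus acceptor beads, 10 µg/mL apiece, read by AlphaScreen after 30 min at room temperature.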
* marks the source's active call; other numbers are inactive results; ? = inconclusive; / = no result given; + = active, no number; [ ] = another dose, or the depositor's remark. The entries come from a sample that favours hits as a whole. Unless noted, calls come from the whole dose curve; as a rule, active = well fitted curve in the direction sought with a large enough effect; inconclusive = small, poorly fitted or top-dose-only effect, or another doubt; inactive = no such curve, though single readings can be large; an effect the other way counts as inactive or inconclusive.

SMILES	CHX counter	AmpC no deterg	Shiga toxin inh	AmpC inh detg	SARS PLP yeast	AMA1 RON2 block
CCOCC(=O)Nc1cccc(OC)c1	16*	-18%	37	-3%	-26%	-8%
Cc1ccc(S(=O)(=O)CC(=O)Nc2ccccn2)cc1	-7	-21%	-1	?	2%	0%
CC(=O)c1c(C)[nH]c(C(=O)Nc2cccc(C#N)c2)c1C	1	-30%	52	-7%	1%	0%
CC(C)CC1C(=O)N(Cc2cn(Cc3ccco3)nn2)CCS(=O)(=O)N1Cc1ccc(-c2cccc(CO)c2)cc1 (stereo not given)	/	/	/	/	/	-13%
COCCn1c(C)cc(C(=O)COC(=O)c2ccc3ncsc3c2)c1C	24*	36%	110*	1%	1%	-14%
COC(=O)c1cc(Br)c(=O)n(-c2ccccn2)c1	-5	-29%	-11	?	1%	-3%
CN(C)c1ccc(N2CN=C3SCC(=O)N3C2)cc1	86*	16%	98*	-8%	-11%	?
CCCOc1ccc(-c2nnn(CC(=O)N3CCC(C)CC3)n2)cc1	10	51%	-14	?	-15%	7%
Cc1cc(=O)nc2c3ccccc3n(C(C)C(=O)Nc3cc(F)ccc3F)n12 (stereo not given)	2	25%	-9	-6%	-2%	-3%
O=C(O)CCC(=O)Nc1ccc(-n2ccc(C(F)(F)F)n2)cc1	25*	-11%	42*	-4%	-1%	-11%
COc1ccc(-c2noc(C(C)NC(=O)c3ccco3)n2)cc1 (stereo not given)	/	/	/	-6%	/	/
Cc1nc2ccc(Cl)cc2n1C	/	/	/	/	/	5%
COc1ccc(OCCCC(=O)ON=C(N)c2ccccc2Cl)cc1	/	-21%	/	-8%	7%	17%
CC(C)c1ccc2oc(-c3ccc(NC(=O)c4ncn[nH]4)cc3)nc2c1	49*	-36%	86*	?	-11%	-23%
COc1ccc(CC(=O)NC2CCCCCC2)c(OC)c1	8.5*	-4%	26	12%	4%	10%
O=C(Nc1cccc(-n2cnnn2)c1)c1ccoc1COc1ccc(Cl)cc1	-3	7.1µM*	-1	-10%	-1%	-8%
Cc1cccc2cccnc12	/	-6%	/	-5%	1%	4%
Cc1ccccc1OCc1nc2ccccc2c(=O)n1/N=C/c1cn[nH]c1-c1ccccc1	7	-13%	30	-8%	26%	30%
NC(=O)c1ccccc1NS(=O)(=O)c1ccccc1	-4	-16%	20	?	4%	-2%
CCn1cc(Br)c(-c2nc3ccccc3c(=O)n2N)n1	27*	/	75*	-4%	/	16%
Cc1ccccc1OCCNc1cc(N2CCNCC2)ccc1[N+](=O)[O-]	4	-5%	-7	7%	0%	/
Cc1ccc(/C=C(\NC(=O)c2ccccc2)C(=O)NCCc2ccccn2)o1	11*	-2%	24	6%	20%	24%
COc1cc(CN(C(=O)c2ccccc2F)C2CCS(=O)(=O)C2)cc(OC)c1OC (stereo not given)	/	/	/	-2%	/	/
COc1ccc(CNC(=O)Cn2nnc(-c3ccc(NC(=O)C4CCCCC4)cc3)n2)cc1	21*	-18%	23	?	17%	20%
O=C(N/N=C/c1cc2ccccc2[nH]1)c1ccccc1Cl	16*	-27%	39	-12%	-2%	0%
SMILES	CHX counter	AmpC no deterg	Shiga toxin inh	AmpC inh detg	SARS PLP yeast	AMA1 RON2 block
c1ccc(-c2cc(-c3nc4ccccc4[nH]3)c3ccccc3n2)cc1	6	24%	13	6%	-73%	-3%[2.32 µM]
COc1cccc(OC)c1C(=O)Nc1ccc(C(=O)c2ccncc2)cc1	/	0%	/	1%	3%	8%
COc1ccc(-c2nnc3ccc(SCC(=O)NCc4ccco4)nn23)cc1	-2	-5%	-6	-11%	4%	-6%
O=C(NC(=S)Nc1ccccc1)c1ccc(-c2ccccc2)cc1	16	-28%	19	-3%	9%	16%
C/C(=N\NC(=O)c1ccccc1O)c1ccc(Br)s1	64*	-27%	54*	?	-1%	42%
CSCCC(NC(=O)c1cccc(S(=O)(=O)N2CCOCC2)c1)c1nc2ccccc2[nH]1 (stereo not given)	/	0%	/	1%	-3%	-8%
Cc1ccc(NS(=O)(=O)Cc2ccccc2)nc1	25*	-9%	56*	10%	0%	10%
Cc1ccccc1NC(=S)NNC(=O)c1ccoc1C	35	-7%	48*	-1%	0%	58%
Oc1ccccc1-c1nc(NCC2CCCO2)c2ccccc2n1 (stereo not given)	-1	3%	-3	-1%	-26%	-8%
CC(C)(C)C(=O)CSc1nnc(Nc2ccccc2)s1	34*	-29%	51	0%	1%	5%
O=C1CC(c2cccc(F)c2)c2c(n3ncnc3[nH]c2=O)N1 (stereo not given)	/	/	/	-1%	/	/
Cc1cc(C(=O)N2CCN(C(=O)C3CCCO3)CC2)no1 (stereo not given)	1	-8%	-7	?	1%	20%
O=C(Nc1ccc(N2CCN(C(=O)c3ccco3)CC2)c(Cl)c1)c1cc2ccccc2o1	23*	-8%	52	-1%	-13%	-10%
CCNc1nc(NCC)nc(N(CC)C(N)=S)n1	-1	-43%	18	0%	0%	7%
Cc1ccc(OCc2nnc(SCC(=O)c3ccccc3)n2Cc2ccco2)cc1	13	-8%	28	?	-6%	-5%
N#Cc1c(NC(=O)CSC2=NCCS2)sc2c1CCCC2	-4	-47%	-5	-11%	-7%	-11%
COCCCNC(=O)/C=C1\Sc2ccccc2N(Cc2ccccc2F)C1=O	32*	22%	44	4%	0%	-6%
Cc1ccc(-c2cnn(-c3cccc([N+](=O)[O-])c3)c2N)cc1	46*	-23%	103*	?	-2%	-16%
CCN(CC)S(=O)(=O)c1cc(C(=O)NC2CCCCC2)ccc1C	42*	-10%	104*	-13%	8%	-2%
C=CCOc1cc(OC)c(OC)c(OC)c1	-1	1%	-2	1%	0%	0%
CCCn1nc(NC(=O)c2ccco2)c2cc3ccccc3nc21	3	-4%[2.29 µM]	19	?	-2%	23%
Cc1cc(C(=O)N/N=C\c2cc(C(C)(C)C)ccc2O)n[nH]1	47*	-22%	41*	-1%	?	102%
Cn1c(NCc2c[nH]c3ccccc23)nc2ccccc21	15*	-29%	70	-15%	25%	-3%
COc1ccc(Cl)cc1NC(=O)c1cnccn1	13*	0%	20	-1%	-3%	24%
